This is a sample that favours compounds with a hit; in the whole collection about 1.1% have one here.
OPRM1-OPRD1 inv – mu-delta opioid heterodimer inverse agonism. P35372+P41143. cell-based MOR-DOR heterodimer luminescence. inhibition, % at 9.3 µM. hit rate 0.21% among 340,000; in the data active means inhibition above about 22%, passing the limit was not always enough;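 further: 0% = cells with DMSO and 100% = wells without cells with DMSO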
HTR5A inv ag – HTR5A inverse agonism, opioid heterodimer counter-screen; P47898; HTR5A cell line, luminescence; inhibition, % at 9.3 µM; hit rate 0.083% among 340,000; in the data active means inhibition mostly above about 23%, no sharp cut-off; inactive means mostly below about 18%;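 further: 0% = cells with DMSO and 100% = no-cell wells with DMSO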
Target sequence (P47898 whole entry, looked up): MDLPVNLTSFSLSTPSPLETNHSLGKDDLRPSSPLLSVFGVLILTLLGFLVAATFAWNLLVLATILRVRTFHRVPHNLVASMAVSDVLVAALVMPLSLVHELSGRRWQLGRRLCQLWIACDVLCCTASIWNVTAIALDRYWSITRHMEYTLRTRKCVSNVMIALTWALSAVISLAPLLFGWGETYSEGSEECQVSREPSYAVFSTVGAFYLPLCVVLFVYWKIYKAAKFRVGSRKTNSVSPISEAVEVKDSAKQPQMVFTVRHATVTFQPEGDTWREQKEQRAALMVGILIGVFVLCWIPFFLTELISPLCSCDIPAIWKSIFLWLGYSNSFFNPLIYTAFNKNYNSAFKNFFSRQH
HTR5A ag ctr – counter-screen for OPRM1-OPRD1 agonists: human HTR5A agonism. hit rate 0.61% among 340,000. activation, % at 9.3 µM. HTR5A agonist assay, luminescence, cell-based; in the data active means activation mostly above about 9.5%, no sharp cut-off; inactive means mostly below about 7.6%;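 further: 0% = cells with vehicle only and 100% = reference agonist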
OPRM1-OPRD1 ag – agonists of human mu-delta opioid receptor heterodimerization. cells, OPRM1-OPRD1 heterodimerization, luminescence. activation, % at 9.3 µM. P35372+P41143. hit rate 0.3% among 340,000; in the data active means activation above about 18%;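 further: 0% = vehicle-treated cells and 100% = reference agonist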
* = called active by the depositor.

O=C(O)CC1(CC(=O)Nc2ccc(C(F)(F)F)cc2)CCCC1 was read as OPRM1-OPRD1 inv 5, HTR5A inv ag -36, HTR5A ag ctr 9.5* and OPRM1-OPRD1 ag -1.
`Cc1ccc(N(CC(=O)N/N=C/c2cc(C)n(-c3ccccc3)c2C)S(C)(=O)=O)c(C)c1` gave OPRM1-OPRD1 inv 15, HTR5A inv ag -16, HTR5A ag ctr 13* and OPRM1-OPRD1 ag -4.
`COc1ccc(OCc2cc(C(=O)N3CCOCC3)no2)c(Cl)c1` gave OPRM1-OPRD1 inv 14, HTR5A inv ag 5, HTR5A ag ctr 1 and OPRM1-OPRD1 ag -3.
Screening Cc1ccc(-c2noc(CN3CCCCC3)n2)cc1 returned OPRM1-OPRD1 inv -3, HTR5A inv ag 14, HTR5A ag ctr -5 and OPRM1-OPRD1 ag 1.
For CC(=O)c1cccc(NC(=O)NCc2cccs2)c1 the results were OPRM1-OPRD1 inv -1, HTR5A inv ag -35, HTR5A ag ctr 11* and OPRM1-OPRD1 ag 0.
Screening COc1cc(NC(=O)COc2cccc3c2OC(C)(C)C3)cc(OC)c1OC returned OPRM1-OPRD1 inv 1, HTR5A inv ag -50, HTR5A ag ctr 14* and OPRM1-OPRD1 ag 0.
Screening N=c1n(Cc2ccccc2)c2ccccc2n1CC(O)COc1ccc(Cl)cc1Cl (stereo unspecified) returned OPRM1-OPRD1 inv -173, HTR5A inv ag -80, HTR5A ag ctr 31* and OPRM1-OPRD1 ag 31*.
Screening Cc1nc2[nH]c(=S)[nH]c2c(=O)[nH]1 returned OPRM1-OPRD1 inv 7, HTR5A inv ag -3, HTR5A ag ctr 1 and OPRM1-OPRD1 ag -1.
`Cc1c(Cl)sn(-c2ccc(Cl)cc2)c1=O` gave OPRM1-OPRD1 inv -208, HTR5A inv ag -54, HTR5A ag ctr 19* and OPRM1-OPRD1 ag 36*.
For CCNC(=S)NNC(=S)NCc1ccccc1 the results were OPRM1-OPRD1 inv 21, HTR5A inv ag 13, HTR5A ag ctr -3 and OPRM1-OPRD1 ag -4.
CCC[C@H](CN[C@@H](CNC)[C@H](C)CC)NCCc1cc(C(F)(F)F)cc(C(F)(F)F)c1 was read as OPRM1-OPRD1 inv -74, HTR5A inv ag -9, HTR5A ag ctr 7 and OPRM1-OPRD1 ag 14.
`COc1cccc2sc(N(CCCN(C)C)C(=O)c3ccc(S(=O)(=O)N4CCc5ccccc5C4)cc3)nc12` gave OPRM1-OPRD1 inv -7, HTR5A inv ag -34, HTR5A ag ctr 13 and OPRM1-OPRD1 ag 2.
For Cc1ccc(C(C)C)c(OCc2ccc(C(=O)N/N=C/c3ccc(O)c(O)c3)cc2)c1 the results were OPRM1-OPRD1 inv -19, HTR5A inv ag -38, HTR5A ag ctr 14* and OPRM1-OPRD1 ag 3.
For COc1cccc2cc(C(=O)N3CCc4ccccc43)c(=O)oc12 the results were OPRM1-OPRD1 inv 19, HTR5A inv ag 14, HTR5A ag ctr -2 and OPRM1-OPRD1 ag -4.
Cc1ccccc1-n1c(SCc2cccc(F)c2)nc2[nH]ncc2c1=O was read as OPRM1-OPRD1 inv -4, HTR5A inv ag -48, HTR5A ag ctr 14* and OPRM1-OPRD1 ag 1.
Screening O=C(Nc1ccc(Cl)cc1)c1cc2c(cc1O)[nH]c1ccccc12 returned OPRM1-OPRD1 inv -28, HTR5A inv ag -50, HTR5A ag ctr 14* and OPRM1-OPRD1 ag 6.
Screening COc1ccc2ccccc2c1/C=N/NC(=O)c1sc(N)c(C#N)c1C returned OPRM1-OPRD1 inv -129, HTR5A inv ag -39, HTR5A ag ctr 8 and OPRM1-OPRD1 ag 24*.
Nc1nonc1-n1nnc(C(=O)N/N=C/c2cccc(Cl)c2)c1-c1ccc2c(c1)OCO2 was read as OPRM1-OPRD1 inv 8, HTR5A inv ag 16, HTR5A ag ctr 10* and OPRM1-OPRD1 ag -2.
`CCC(=O)Nc1cccc(SC)c1` gave OPRM1-OPRD1 inv -17, HTR5A inv ag 15, HTR5A ag ctr 13* and OPRM1-OPRD1 ag 3.
CCCCn1c(CCC(=O)O)nc2cc(S(=O)(=O)N3CCCC3)ccc21 was read as OPRM1-OPRD1 inv 9, HTR5A inv ag -30, HTR5A ag ctr 8.3* and OPRM1-OPRD1 ag -2.
For Cc1cc(=O)[nH]c(-n2ncc(C#N)c2N)n1 the results were OPRM1-OPRD1 inv 15, HTR5A inv ag 2, HTR5A ag ctr -1 and OPRM1-OPRD1 ag -3.
For COc1cc(/C=C2\COC/C(=C\c3ccc(O)c(OC)c3)C2=O)ccc1O the results were OPRM1-OPRD1 inv 3, HTR5A inv ag 16, HTR5A ag ctr -7 and OPRM1-OPRD1 ag -1.
Cc1ccc(-c2cc(-c3ccccc3)nc(NN)n2)cc1 was read as OPRM1-OPRD1 inv 43*, HTR5A inv ag 33*, HTR5A ag ctr -9 and OPRM1-OPRD1 ag -9.
Screening Cn1cnc(C(=O)NC2CCN(C(=O)OC(C)(C)C)CC2)c1C(=O)NC1CCN(C(=O)OC(C)(C)C)CC1 returned OPRM1-OPRD1 inv 13, HTR5A inv ag 13, HTR5A ag ctr 0 and OPRM1-OPRD1 ag -2.
CCn1c(SCC(=O)Nc2cccc(OC)c2)nc2ccccc2c1=O was read as OPRM1-OPRD1 inv 5, HTR5A inv ag 4, HTR5A ag ctr -1 and OPRM1-OPRD1 ag -1.
`O=S(=O)(Nc1ccc(-c2ccc3nncn3n2)cc1)c1ccc(Cl)s1` gave OPRM1-OPRD1 inv -7, HTR5A inv ag -5, HTR5A ag ctr 10* and OPRM1-OPRD1 ag 1.
`CC1CCCCN1C(=O)CN1C(=O)NC2(CCCCC2C)C1=O` (stereo unspecified) gave OPRM1-OPRD1 inv 13, HTR5A inv ag 13, HTR5A ag ctr 0 and OPRM1-OPRD1 ag -3.
For CN1C(=O)C2(NCCc3c2[nH]c2ccccc32)c2ccccc21 (stereo unspecified) the results were OPRM1-OPRD1 inv -4, HTR5A inv ag -14, HTR5A ag ctr 5 and OPRM1-OPRD1 ag 1.
For CCN(CC)CCCN(Cc1cc2cc3c(cc2[nH]c1=O)OCO3)C(=S)NC the results were OPRM1-OPRD1 inv -5, HTR5A inv ag -40, HTR5A ag ctr 11* and OPRM1-OPRD1 ag 1.
For Cc1ccc(S(=O)(=O)NC2=NCN(C(C)C)CN2)cc1 the results were OPRM1-OPRD1 inv 11, HTR5A inv ag 6, HTR5A ag ctr -2 and OPRM1-OPRD1 ag -2.
`Cc1ccc(NC(=O)C2(C)Cc3ccccc3C(=O)O2)cc1` (stereo unspecified) gave OPRM1-OPRD1 inv -6, HTR5A inv ag -2, HTR5A ag ctr 1 and OPRM1-OPRD1 ag 1.
CCCCn1c(N)c(N(CC(C)C)C(=O)c2ccc(S(=O)(=O)N3CCC(C)CC3)cc2)c(=O)[nH]c1=O was read as OPRM1-OPRD1 inv 7, HTR5A inv ag 0, HTR5A ag ctr 3 and OPRM1-OPRD1 ag -2.
For COc1cc(/C=N/NC(=O)c2ccc(COc3cc(C)ccc3C(C)C)cc2)cc(OC)c1O the results were OPRM1-OPRD1 inv -24, HTR5A inv ag 6, HTR5A ag ctr 0 and OPRM1-OPRD1 ag 5.
Nc1cc(C(F)(F)F)ccc1C(=O)O was read as OPRM1-OPRD1 inv 4, HTR5A inv ag 12, HTR5A ag ctr -4 and OPRM1-OPRD1 ag -1.
BrC(/C=C\c1ccccc1)=N/Nc1nc(N2CCOCC2)nc(N2CCOCC2)n1 was read as OPRM1-OPRD1 inv 20, HTR5A inv ag -12, HTR5A ag ctr -2 and OPRM1-OPRD1 ag -4.
